Screening data: PubChem, National Center for Advancing Translational Sciences (NCATS)
Many of the other results were omitted from the sample, so hits are more common in it than they were.
Pf Dd2 inh = qHTS Primary assay for Inhibitors of Plasmodium falciparum Dd2 growth in vitro. P. falciparum Dd2 growth, SYBR Green, 72 h. Potency, µM (doses to about 28.9 µM), for the others: top-dose activity, negative = inhibition, hits mostly inhibitors. 120,000 compounds, 4.3% hits; active = well fitted inhibition curve with a large enough effect;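 also: plate controls were DMSO vehicle for no effect and reference drug for full effect; nearly all actives have a fitted effect of over 65% in size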
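Infected erythrocytes (Dd2, 0.3% parasitemia, 2.5% hematocrit final) are added to compound in RPMI-1640/Albumax II medium, grown 72 h at 37C in low oxygen, then lysed with saponin/Triton-X containing SYBR Green and read by fluorescence.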
An asterisk follows results filed as active; i = inactive; ! = not active in a repeat; [ ] = another dose, or the depositor's remark. Potency is read from the fitted curve at half-maximal effect.

SMILES | Pf Dd2 inh
COc1ccc(F)cc1-c1ccc(C(=O)O)cc1 | i
Cc1noc(C)c1C(=O)N1Cc2ccccc2CC2(CCCCN2C)C1 (stereo not given) | -24%
OCC1(CCCc2ccccc2)CCN(Cc2cccn2-c2nccs2)CC1 | 10µM*
CCOc1ccc(NC(=O)c2c(NC(=O)c3cccc(C)c3)sc3c2CCC3)cc1 | 13%
COc1ccc(OC)c(CNC(=O)CCC[C@H]2NC[C@@H]3C[C@H]2CN(Cc2ccccc2)C3)c1 | i
CC(C)N1C(=O)C2(CCCC2)C1C(=O)N(C)Cc1cccnc1 (stereo not given) | -4%
CC(C)NC(=O)c1coc(COc2ccc3c(c2)C(c2cccc(F)c2)N(C(=O)C2CC2)CC3)n1 (stereo not given) | -23%
c1cnc2nc(-c3c[nH]c4ncccc34)[nH]c2c1 | 25µM*!
Cc1cc2nc3n(c(=O)c2n1CC(=O)Nc1ccc(Cl)cc1)CCCCC3 | i
CCOc1ccc(Nc2ncnc3onc(-c4ccc(Cl)cc4)c23)cc1 | -20%
CCN1c2cc(C(=O)Nc3ccc(Br)c(C)c3)ccc2C(=O)N2CCCCC21 (stereo not given) | 5.6µM*
CC1=C(C(=O)OC(C)C)C(c2ccc([N+](=O)[O-])cc2)N2C(CC(=O)N3CCOCC3)=CSC2=N1 (stereo not given) | i
Cc1noc(C)c1-c1cnc(Nc2ccc(CN3CCN(C)CC3)cc2)c2c1CCO2 | 5.6µM*
COC(=O)c1ccc2nc(CO[C@H]3CN(Cc4cnn(C)c4)C[C@H]3F)[nH]c2c1 | -22%[44.1 µM]
COc1cc(-c2nc(-c3c(C)noc3C)cc3c2cc(C)n3C)ccn1 | -5%[44.1 µM]
COc1cccc([C@@H]2CCN(Cc3cn[nH]c3C(=O)O)C[C@H]2O)c1 | -3%
COc1cccc(C2=C(C(C)=O)Sc3nnc(C4CCCCC4)n3N2C(C)=O)c1 | 1.3µM*
CCC1=C(C(=O)OC)C(c2ccccc2)N2C(CC(=O)NCc3cccc(F)c3)=CSC2=N1 (stereo not given) | 4µM*
Cc1cnc(C2CC2)n1CCNC(=O)NC1CCCCC1 | 4%
Cc1ccc(-c2ccc3nnc(CNC(=O)c4ccco4)n3n2)cc1C | 8%
Fc1cccc(CN2CCC(Cc3nc(-c4ccccc4)n[nH]3)C2)c1 (stereo not given) | 3.5µM*
COc1ccc(C(=O)c2c(N)c(-c3nc(-c4ccc5c(c4)OCO5)cs3)c3ccccn23)cc1 | 16%
CCOC(=O)c1ccc(NC(=O)C(CC)Sc2nncn3c2cc2oc(C)cc23)cc1 (stereo not given) | 10µM*
Cn1c(COc2cccc(CN3CCCC3)c2Cl)nnc1C1CC(N)C1 (stereo not given) | -14%
CCOc1ccccc1CNCCSc1nnnn1C | i
SMILES | Pf Dd2 inh
CCOc1ccc(N2CC(c3nc(-c4cc(OC)c(OC)c(OC)c4)no3)CC2=O)cc1 (stereo not given) | 36%
CCOC(=O)C1=CN(CC(=O)Nc2cc(C)ccc2OC)S(=O)(=O)N=C1C | 18%
CCOC(=O)C1=C(C)N=C2SC=C(CC(=O)N3CCCC3)N2C1c1ccc(Cl)cc1 (stereo not given) | -1%
CN(C)C[C@@H]1CN(Cc2ccccc2)C[C@H]1NC(=O)c1cnn(C)c1 | 0%
COc1ccc(NC(=O)c2sc3nc4c(cc3c2N)CCCCCC4)cc1 | 22%
Cc1ncc2c(c1CNC(=O)c1ccc(OC(F)F)cc1)CCNC2 | 1%
CCN(CC)c1cc(C)c2cc(NC(=O)c3cccc(OC)c3OC)ccc2n1 | -27%
O=C(c1ccsc1)N1CCN(c2cc(-c3cccs3)[nH]n2)CC1 | i
CC(C)(CC(=O)O)CC(=O)N1C[C@@H]2C[C@H](C1)c1ccc(-c3cccc(C(F)(F)F)c3)c(=O)n1C2 | 0%
Cc1cn2nc(C(=O)Nc3cccc(F)c3C)cc2c(N(C)Cc2ccccc2)n1 | -3%
CCN1CC(C(=O)N2CCN(CCOc3ccccc3)CC2)CC1=O (stereo not given) | 14%
Cc1nc2c(c(-c3ccc(Cl)cc3)n1)CN(C(=O)c1ccc(C(F)(F)F)cc1)CC2 | i
Cc1cccc(C(=O)N2CCCCCCNC(=O)CC2c2ccccc2)c1 (stereo not given) | i
Cc1ccc(-n2c(C3CCN(C(=O)c4ccc(C(C)(C)C)cc4)CC3)n[nH]c2=O)cc1 | 4.5µM*
CC(C)NC(=O)N1CCC2(CC1)CC(N(C)Cc1ccccc1)CCO2 (stereo not given) | -23%
COc1ccc(C2C=C(c3ccccc3)Nc3nc(NC(=O)/C=C/c4ccc(F)cc4)nn32)cc1 (stereo not given) | 13µM*
O=C(CCC[C@@H]1[C@H]2CCCN3CCC[C@@H](CN1C(=O)C1(c4ccccc4)CC1)[C@@H]23)NCC1CC1 | 13µM*
COC[C@@H]1CN(Cc2ccc(C#N)cc2)C[C@H]1C(=O)NC1CC1 | -7%
Cc1nc(-c2c3n(c(=O)n(Cc4ccccc4C(F)(F)F)c2=O)CCCCC3)no1 | 13%
CCNC(=O)CN1CCCC(CNC(=O)c2cccc(C(F)(F)F)c2)C1 (stereo not given) | -19%
COc1ccc(N2C(=O)C3(CCCCC3)C2C(=O)O)cc1 (stereo not given) | 7%
COCCCNc1nc2c([S+](=O)([O-])c3ccc(OC)cc3)nnn2c2ccccc12 | -19%
Cc1ccc(N2C(=O)CSC23C(=O)N(CC(=O)Nc2ccccc2F)c2ccccc23)cc1C (stereo not given) | 11µM*
COC(=O)[C@@H](Cc1cccnc1)NC(=O)[C@H]1CN(C(=O)Nc2ccccc2)CCN1S(=O)(=O)c1ccccc1 | -15%
CC(C)NC(=O)N1CCOC2(CCN(C(=O)Cc3ccc(O)cc3)CC2)C1 | 15%
SMILES | Pf Dd2 inh
Cc1ccc(NC(=O)N2CCC3(CC2)CC(Cc2nc(-c4ccccc4)no2)CCO3)cc1C (stereo not given) | 8.9µM*
FC(F)(F)c1cccc(C2=NOC3(CCN(Cc4ccncc4)CC3)C2)c1 | -19%
COc1ccc2c(CNCc3ccc(C)o3)c(C(=O)O)n(Cc3ccccc3C)c2c1 | -22%
O=C(C1CCC1)N1CCC(c2noc(-c3ccncc3)n2)C1 (stereo not given) | i[5.79 µM]
O=C(O)C1CCc2nc(N3CCN(C(=O)C4CCC4)CC3)sc2C1 (stereo not given) | -20%
O=C(O)CCC(=O)N[C@H]1CO[C@H]2[C@@H]1OC[C@@H]2Nc1nccc(-c2ccco2)n1 | 12%[44.1 µM]
CCOC(=O)C1=C(C)N=C2SC=C(CC(=O)N3CCOCC3)N2C1c1ccccc1OC (stereo not given) | i
CN1c2cc(C(=O)Nc3cccc(Br)c3)ccc2C(=O)N2CCCCC21 (stereo not given) | -11%
COCCN1C(=O)[C@@H]2C[C@@H](CN2Cc2ccccc2)Oc2ccccc21 | i
CC(=O)NC1(C)CCCN(c2ccc(Oc3ccccc3)cc2)C1 (stereo not given) | 18%[44.1 µM]
CC(C)C(=O)N1C[C@@H]2CCCN3CCC[C@@H]([C@H]23)[C@H]1CCCC(=O)NCC1CC1 | -1%
Cc1noc(-c2cn(C3CCN(C(=O)C4(c5ccccc5)CC4)CC3)nn2)n1 | 12%
O=C(Cc1cccnc1)N1CCC(N2C(=O)C(OCC3CC3)C23CCCCC3)CC1 (stereo not given) | -28%
Cc1ccccc1CN1C[C@@H]2C(=O)N(Cc3ccc4c(c3)OCO4)C(=O)[C@@H]2C1 | 4%
Cc1ccc2nc(CN(C)C(=O)c3ccc(C)c(N4CCNC4=O)c3)[nH]c2c1 | -1%
O=C(Nc1ccc2ncnc(N3CCCCC3)c2c1)c1ccc(F)c(F)c1 | -7%
C[S+](=O)([O-])c1ccc(-c2nc(C(=O)NCc3cccnc3)n3ccccc23)cc1 | -14%
CC(C)CN1C(=O)c2ccccc2C(C(=O)N2CCSCC2)C12CCCC2 (stereo not given) | -15%
C#CCNC(=O)C[C@@H]1C[C@@H](C(C)C)[C@H](CNC(=O)NC2CCCCC2)C=C1C | -5%[44.1 µM]
COc1ccc(CNC(=O)c2cc(-c3ccc(C)cc3)nc3n[nH]c(-c4ccc(Br)cc4)c23)cc1 | 74%
